Source: publication PMC8384837, “Expanding the binding specificity for RNA recognition by a PUF domain”

Molecular target: PUM1 PUF domain R5-GFL (Homo sapiens, UniProt Q14671 828-1176, C1007G;R1008F;Q1011L)
Experiment: yeast three-hybrid, YBZ-1, SC-Leu-His + 0.5 mM 3-AT, 4 days
Conditions: tags: N-Gal4 AD-HA kept; label: inside an RPR1-promoter hybrid RNA with tandem MS2 sites; ssRNA
Procedure, shortened: (§1)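 The interaction score is the log change in variant frequency from input to selection. Scores were computed in log2 with a pseudocount of 1 for absent variants, using Illumina sequencing of PCR-amplified repeat regions. The input came from four days on SC-Leu and the selection from four days on SC-Leu-His + 0.5 mM 3-AT. The cells were strain YBZ-1 (LexA–MS2 coat fusion, HIS3 reporter) co-expressing Pumilio-1 PUF domain libraries and matching RNA elements from a centromeric plasmid.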

Sequence	binding signal
GGCUAGAACUAGUGGAUCCCCCGGCGCCCGGCGGCUCGAGCCCGGGUAAGUGUGAAUAGUCUGCAUGCCGCCGGGCGCCAUGCCUGCAGGUCGACUCUAGAAAACAUG	1.77 log2 enrichment (interaction score)
GGCUAGAACUAGUGGAUCCCCCGGCGCCCGGCGGCUCGAGCCCGGGUAAGUGUUAAUAGUCUGCAUGCCGCCGGGCGCCAUGCCUGCAGGUCGACUCUAGAAAACAUG	5.05 log2 enrichment (interaction score)
GGCUAGAACUAGUGGAUCCCCCGGCGCCCGGCGGCUCGAGCCCGGGUAAGUGUAAAUAGUCUGCAUGCCGCCGGGCGCCAUGCCUGCAGGUCGACUCUAGAAAACAUG	3.65 log2 enrichment (interaction score)

Molecular target: PUM1 PUF domain R3-ARR (Homo sapiens, UniProt Q14671 828-1176, C935A;Q939R)
Experiment: as above
Conditions: tags: N-Gal4 AD-HA kept; label: inside an RPR1-promoter hybrid RNA with tandem MS2 sites; ssRNA
Procedure, shortened: as §1

Sequence	binding signal
GGCUAGAACUAGUGGAUCCCCCGGCGCCCGGCGGCUCGAGCCCGGGUAAGUGUAAUUAGUCUGCAUGCCGCCGGGCGCCAUGCCUGCAGGUCGACUCUAGAAAACAUG	3.37 log2 enrichment (interaction score)
GGCUAGAACUAGUGGAUCCCCCGGCGCCCGGCGGCUCGAGCCCGGGUAAGUGUAAGUAGUCUGCAUGCCGCCGGGCGCCAUGCCUGCAGGUCGACUCUAGAAAACAUG	1.41 log2 enrichment (interaction score)
GGCUAGAACUAGUGGAUCCCCCGGCGCCCGGCGGCUCGAGCCCGGGUAAGUGUAAAUAGUCUGCAUGCCGCCGGGCGCCAUGCCUGCAGGUCGACUCUAGAAAACAUG	2.49 log2 enrichment (interaction score)

Molecular target: PUM1 PUF domain R4-PFR (Homo sapiens, UniProt Q14671 828-1176, N971P;H972F;Q975R)
Experiment: as above
Conditions: tags: N-Gal4 AD-HA kept; label: inside an RPR1-promoter hybrid RNA with tandem MS2 sites; ssRNA
Procedure, shortened: as §1

Sequence	binding signal
GGCUAGAACUAGUGGAUCCCCCGGCGCCCGGCGGCUCGAGCCCGGGUAAGUGUACAUAGUCUGCAUGCCGCCGGGCGCCAUGCCUGCAGGUCGACUCUAGAAAACAUG	6.57 log2 enrichment (interaction score)
GGCUAGAACUAGUGGAUCCCCCGGCGCCCGGCGGCUCGAGCCCGGGUAAGUGUAUAUAGUCUGCAUGCCGCCGGGCGCCAUGCCUGCAGGUCGACUCUAGAAAACAUG	4.81 log2 enrichment (interaction score)
GGCUAGAACUAGUGGAUCCCCCGGCGCCCGGCGGCUCGAGCCCGGGUAAGUGUAAAUAGUCUGCAUGCCGCCGGGCGCCAUGCCUGCAGGUCGACUCUAGAAAACAUG	1.61 log2 enrichment (interaction score)
